PubChem BioAssay (EPA / NIEHS)
Records with an inconclusive call do not appear. Calls of active or inactive are those of the source. Rule for the calls, unless noted: active = hit-call score of the fitted dose curve at least 0.9, where 1 is the maximum; inactive = score below 0.9.

How the values were obtained:
CD40, CD40 (gene 958) = experiment: BSK_SAg_CD40: BioMAP Diversity Plus: SAg Assay for CD40 Biomarker Activity (AID 2283088); conditions: primary human HUVEC with PBMC; actives raise or lower the signal
How it was run: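 HUVEC/PBMC co-culture, 24 h post-dose; CD40 by ELISA, fluorescence intensity; bidirectional fit vs DMSO negative control.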

CD69, CD69 (gene 969) = experiment: BSK_SAg_CD69: BioMAP Diversity Plus: SAg Assay for CD69 Biomarker Activity (AID 2283089); conditions: primary human HUVEC with PBMC; actives raise or lower the signal;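 for AC50: cell surface CD69 protein quantified by ELISA with fluorescence detection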
How it was run: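 Endothelial/PBMC co-culture; chemical added; 24 h incubation; CD69 ELISA with fluorescence detection; bidirectional fit vs DMSO.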

[1] = read-out: Monocyte Chemoattractant Protein-1 (MCP1), CCL2 (gene 6347); experiment: BSK_SAg_MCP1: BioMAP Diversity Plus: SAg Assay for Monocyte Chemoattractant Protein-1 (MCP1) Biomarker Activity (AID 2283090); conditions: primary human HUVEC with PBMC; actives raise or lower the signal
How it was run: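 MCP-1 levels in the endothelial–PBMC SAg co-culture were quantified by ELISA at 24 h post-dosing; both increases and decreases versus DMSO scored. Cytotoxicity monitored by SRB total protein in parallel cultures.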

[2] = read-out: E-selectin (Homo sapiens) (UniProt P16581); experiment: BSK_SAg_Eselectin: BioMAP Diversity Plus: SAg Assay for Eselectin Biomarker Activity (AID 2283091); conditions: primary human HUVEC with PBMC; actives raise or lower the signal
How it was run: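 E-selectin ELISA readout at 24 h post-dosing in human umbilical vein endothelial cell/PBMC co-culture; gain or loss of signal fitted relative to DMSO baseline.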

[3] = read-out: Monokine induced gamma interferon (MIG), CXCL9 (gene 4283); experiment: BSK_SAg_MIG: BioMAP Diversity Plus: SAg Assay for Monokine induced gamma interferon (MIG) Biomarker Activity (AID 2283092); conditions: primary human HUVEC with PBMC; actives raise or lower the signal
How it was run: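 Measures CXCL9 protein by ELISA in a human vascular primary-cell co-culture (umbilical vein endothelium with PBMC) 24 h after chemical addition. Activity is scored up or down from the DMSO control.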

[4] = BSK_SAg_PBMCCytotoxicity: PBMC Cytotoxicity Assessment in the BioMAP Diversity Plus: SAg Assay (AID 2283093); conditions: primary human HUVEC with PBMC;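 note: PBMC viability measured as Alamar Blue reduction fluorescence at 546/580 nm; fitted both ways against DMSO so a hit may be loss or gain of signal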
How it was run: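 Human umbilical vein endothelial cells co-cultured with PBMC; PBMC (75,000/well) pre-treated with compound 1 h, then activated with SEB and TSST-1 (20 ng/mL final each) for 90 h. Alamar Blue added 6 h, fluorescence 546/580 nm; bidirectional fit versus DMSO.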

[5] = read-out: Interleukin-8 (IL8), CXCL8 (gene 3576); experiment: BSK_SAg_IL8: BioMAP Diversity Plus: SAg Assay for Interleukin-8 (IL8) Biomarker Activity (AID 2283094); conditions: primary human HUVEC with PBMC; actives raise or lower the signal
How it was run: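 ELISA read-out of IL-8 in a primary human vascular co-culture (umbilical vein endothelium plus PBMC), taken 24 h after compound addition. Values derive from bidirectional fits against DMSO negative controls.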

[6] = BSK_SAg_Proliferation: Cell Proliferation Assessment in the BioMAP Diversity Plus: SAg Assay (AID 2283095); conditions: primary human HUVEC with PBMC;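 note: relative cell number as total protein by SRB absorbance in sub-confluent culture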
How it was run: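 Cells (endothelium plus PBMC, human primary) were dosed with chemical, cultured 96 h, fixed in 10% TCA and stained with 0.1% SRB. Absorbance at 560 nm gave relative protein, fitted bidirectionally relative to DMSO.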

[7] = BSK_SAg_SRB: Viability Assessment in the BioMAP Diversity Plus: SAg Assay (AID 2283096); conditions: primary human HUVEC with PBMC;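 note: cells read one day after compound addition; hits may be either gain or loss of signal compared with DMSO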
How it was run: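 Endothelial/PBMC primary human co-culture; compound 24 h; fix 10% TCA, stain 0.1% SRB, A560; protein content as cytotoxicity proxy; bidirectional curve fit, DMSO = baseline.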

[8] = molecular target: human CYP1A1, CYP1A1 (gene 1543) (UniProt P04798); experiment: NVS_ADME_hCYP1A1: NovaScreen (NVS) CYP450-related Enzyme Activity (ADME) Assay for human CYP1A1 (AID 2283100; active = hit-call score of the fitted dose curve at least 0.9, where 1 is the maximum)
Chain of human CYP1A1, CYP1A1 (gene 1543) (P04798 whole entry, looked up): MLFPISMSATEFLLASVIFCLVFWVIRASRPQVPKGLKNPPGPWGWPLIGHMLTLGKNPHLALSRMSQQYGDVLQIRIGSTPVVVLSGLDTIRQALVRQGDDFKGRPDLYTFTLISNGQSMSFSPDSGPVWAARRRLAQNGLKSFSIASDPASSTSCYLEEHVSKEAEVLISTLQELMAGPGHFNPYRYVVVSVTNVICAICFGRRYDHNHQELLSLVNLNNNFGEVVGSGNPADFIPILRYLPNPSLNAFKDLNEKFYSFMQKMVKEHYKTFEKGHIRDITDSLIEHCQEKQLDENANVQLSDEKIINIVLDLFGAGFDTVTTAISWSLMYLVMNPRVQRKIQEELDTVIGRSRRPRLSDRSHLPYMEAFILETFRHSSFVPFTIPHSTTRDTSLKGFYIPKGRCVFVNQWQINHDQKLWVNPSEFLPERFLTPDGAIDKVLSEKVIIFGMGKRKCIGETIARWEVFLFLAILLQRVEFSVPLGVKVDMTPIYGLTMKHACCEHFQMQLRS
How it was run: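 Read-out: fluorescence intensity from enzymatic turnover of substrate by recombinant CYP1A1, loss of signal indicating inhibition. Incubation 1 h post-dose. Primary single-point 10 uM in duplicate; actives rerun singly with top concentration 20 uM.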

[9] = molecular target: human CYP2B6, CYP2B6 (gene 1555) (UniProt P20813); experiment: NVS_ADME_hCYP2B6: NovaScreen (NVS) CYP450-related Enzyme Activity (ADME) Assay for human CYP2B6 (AID 2283101; active = hit-call score of the fitted dose curve at least 0.9, where 1 is the maximum)
Chain of human CYP2B6, CYP2B6 (gene 1555) (P20813 whole entry, looked up): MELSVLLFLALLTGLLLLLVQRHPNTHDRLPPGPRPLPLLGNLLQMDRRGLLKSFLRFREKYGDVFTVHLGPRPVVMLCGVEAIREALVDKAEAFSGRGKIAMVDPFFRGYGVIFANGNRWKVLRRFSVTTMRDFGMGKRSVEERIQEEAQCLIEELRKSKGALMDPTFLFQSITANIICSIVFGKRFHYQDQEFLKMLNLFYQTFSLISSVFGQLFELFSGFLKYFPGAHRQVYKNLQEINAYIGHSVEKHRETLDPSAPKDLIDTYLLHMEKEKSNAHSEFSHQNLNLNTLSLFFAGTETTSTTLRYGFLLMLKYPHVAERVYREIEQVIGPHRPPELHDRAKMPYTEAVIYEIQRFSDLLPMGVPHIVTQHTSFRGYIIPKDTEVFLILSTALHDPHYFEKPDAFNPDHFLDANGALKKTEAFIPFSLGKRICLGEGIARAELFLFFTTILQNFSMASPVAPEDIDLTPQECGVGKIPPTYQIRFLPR
How it was run: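 Recombinant protein, specific fluorescent substrate, read at 1 h post-dosing. Primary: single 10 uM, duplicate; follow-up: concentration series. Activity = signal loss vs acetonitrile baseline, with positive and negative controls on every plate.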

[10] = molecular target: human CYP1A2, CYP1A2 (gene 1544) (UniProt P05177); experiment: NVS_ADME_hCYP1A2: NovaScreen (NVS) CYP450-related Enzyme Activity (ADME) Assay for human CYP1A2 (AID 2283102; active = hit-call score of the fitted dose curve at least 0.9, where 1 is the maximum;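 note: potency for inhibition since loss of fluorescence marks reduced CYP1A2 activity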)
Chain of human CYP1A2, CYP1A2 (gene 1544) (P05177 whole entry, looked up): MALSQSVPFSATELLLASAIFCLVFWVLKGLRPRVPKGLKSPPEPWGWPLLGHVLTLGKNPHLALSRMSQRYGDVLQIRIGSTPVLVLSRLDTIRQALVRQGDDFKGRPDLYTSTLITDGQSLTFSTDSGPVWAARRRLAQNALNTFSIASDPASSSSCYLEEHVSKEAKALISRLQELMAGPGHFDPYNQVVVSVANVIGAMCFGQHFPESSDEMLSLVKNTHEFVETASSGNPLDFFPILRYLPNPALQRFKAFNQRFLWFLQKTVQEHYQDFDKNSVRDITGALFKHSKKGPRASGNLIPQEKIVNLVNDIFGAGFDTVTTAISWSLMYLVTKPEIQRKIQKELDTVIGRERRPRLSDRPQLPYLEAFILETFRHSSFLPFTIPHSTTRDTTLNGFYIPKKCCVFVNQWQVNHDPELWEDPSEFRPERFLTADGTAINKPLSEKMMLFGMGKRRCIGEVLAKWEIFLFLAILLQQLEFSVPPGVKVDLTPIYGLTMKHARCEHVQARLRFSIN
How it was run: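 Fluorescence-intensity enzyme activity read-out, taken 0.5 h post-dosing, using insect-cell-derived recombinant CYP1A2 and specific fluorescent substrate. Acetonitrile served as negative control/baseline. Single-concentration duplicate screen at 10 uM, then concentration-response follow-up.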

[11] = molecular target: Cytochrome P450 2C18 (Homo sapiens) (UniProt P33260); experiment: NVS_ADME_hCYP2C18: NovaScreen (NVS) CYP450-related Enzyme Activity (ADME) Assay for human CYP2C18 (AID 2283103)
Chain of Cytochrome P450 2C18 (Homo sapiens) (P33260 whole entry, looked up): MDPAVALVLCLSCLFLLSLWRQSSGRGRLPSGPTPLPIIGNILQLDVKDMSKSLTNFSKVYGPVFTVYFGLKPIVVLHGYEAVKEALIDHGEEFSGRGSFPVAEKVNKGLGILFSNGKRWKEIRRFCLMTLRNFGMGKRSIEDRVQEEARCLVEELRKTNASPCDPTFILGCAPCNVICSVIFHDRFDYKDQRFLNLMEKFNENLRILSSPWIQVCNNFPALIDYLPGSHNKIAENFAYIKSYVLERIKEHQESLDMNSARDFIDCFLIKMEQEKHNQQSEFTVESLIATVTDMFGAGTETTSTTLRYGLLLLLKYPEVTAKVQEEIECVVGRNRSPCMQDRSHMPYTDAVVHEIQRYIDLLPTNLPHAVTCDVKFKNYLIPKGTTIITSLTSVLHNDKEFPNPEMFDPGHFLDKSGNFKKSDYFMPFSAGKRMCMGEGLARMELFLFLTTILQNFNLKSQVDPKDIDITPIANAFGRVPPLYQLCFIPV
How it was run: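 Cell-free recombinant human CYP2C18 with fluorogenic substrate; fluorescence intensity read 0.5 h after dosing. Single-point screen at 10 uM in duplicate, then concentration-response up to 20 uM; loss of signal fitted against acetonitrile baseline.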

[12] = molecular target: human CYP2C8, CYP2C8 (gene 1558) (UniProt P10632); experiment: NVS_ADME_hCYP2C8: NovaScreen (NVS) CYP450-related Enzyme Activity (ADME) Assay for human CYP2C8 (AID 2283104)
Chain of human CYP2C8, CYP2C8 (gene 1558) (P10632 whole entry, looked up): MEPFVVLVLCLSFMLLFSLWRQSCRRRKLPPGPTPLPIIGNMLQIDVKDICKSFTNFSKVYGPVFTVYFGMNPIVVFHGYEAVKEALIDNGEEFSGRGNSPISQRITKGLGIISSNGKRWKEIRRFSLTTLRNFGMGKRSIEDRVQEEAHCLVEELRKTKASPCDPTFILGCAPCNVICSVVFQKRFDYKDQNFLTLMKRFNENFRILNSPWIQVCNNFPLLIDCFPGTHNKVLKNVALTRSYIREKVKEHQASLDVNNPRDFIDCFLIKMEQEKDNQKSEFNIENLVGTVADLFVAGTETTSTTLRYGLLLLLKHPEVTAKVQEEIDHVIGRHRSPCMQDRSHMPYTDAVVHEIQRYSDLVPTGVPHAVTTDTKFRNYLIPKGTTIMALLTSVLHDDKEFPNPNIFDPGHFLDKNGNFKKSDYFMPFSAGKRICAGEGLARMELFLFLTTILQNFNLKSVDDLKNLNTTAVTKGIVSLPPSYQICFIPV
How it was run: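 Recombinant human CYP2C8 with fluorogenic substrate, 0.5 h, fluorescence intensity; signal loss fitted versus acetonitrile. Screened in duplicate at 10 uM, then actives run in concentration-response up to 20 uM.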

[13] = molecular target: human CYP2J2, CYP2J2 (gene 1573) (UniProt P51589); experiment: NVS_ADME_hCYP2J2: NovaScreen (NVS) CYP450-related Enzyme Activity (ADME) Assay for human CYP2J2 (AID 2283106; active = hit-call score of the fitted dose curve at least 0.9, where 1 is the maximum)
Chain of human CYP2J2, CYP2J2 (gene 1573) (P51589 whole entry, looked up): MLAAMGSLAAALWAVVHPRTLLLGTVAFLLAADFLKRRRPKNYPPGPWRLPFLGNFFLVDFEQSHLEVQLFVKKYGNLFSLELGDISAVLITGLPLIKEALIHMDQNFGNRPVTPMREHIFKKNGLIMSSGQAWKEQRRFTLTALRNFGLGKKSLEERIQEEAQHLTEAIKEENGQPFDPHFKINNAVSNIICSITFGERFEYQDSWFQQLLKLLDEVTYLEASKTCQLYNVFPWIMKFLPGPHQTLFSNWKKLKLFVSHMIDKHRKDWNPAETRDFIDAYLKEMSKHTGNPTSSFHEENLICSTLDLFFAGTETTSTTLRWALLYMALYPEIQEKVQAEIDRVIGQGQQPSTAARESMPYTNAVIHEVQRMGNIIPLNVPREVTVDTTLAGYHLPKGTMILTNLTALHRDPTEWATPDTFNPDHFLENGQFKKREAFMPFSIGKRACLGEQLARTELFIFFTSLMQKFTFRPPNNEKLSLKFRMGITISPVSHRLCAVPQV
How it was run: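 Cell-free assay of recombinant CYP2J2 with a fluorogenic substrate, read 1 h after dosing; loss of signal versus acetonitrile. Primary screen at 10 uM in duplicate, then concentration-response up to 20 uM for chemicals passing threshold (e.g., 30% inhibition).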

[14] = molecular target: human CYP2C9, CYP2C9 (gene 1559) (UniProt P11712); experiment: NVS_ADME_hCYP2C9: NovaScreen (NVS) CYP450-related Enzyme Activity (ADME) Assay for human CYP2C9 (AID 2283108; active = hit-call score of the fitted dose curve at least 0.9, where 1 is the maximum)
Chain of human CYP2C9, CYP2C9 (gene 1559) (P11712 whole entry, looked up): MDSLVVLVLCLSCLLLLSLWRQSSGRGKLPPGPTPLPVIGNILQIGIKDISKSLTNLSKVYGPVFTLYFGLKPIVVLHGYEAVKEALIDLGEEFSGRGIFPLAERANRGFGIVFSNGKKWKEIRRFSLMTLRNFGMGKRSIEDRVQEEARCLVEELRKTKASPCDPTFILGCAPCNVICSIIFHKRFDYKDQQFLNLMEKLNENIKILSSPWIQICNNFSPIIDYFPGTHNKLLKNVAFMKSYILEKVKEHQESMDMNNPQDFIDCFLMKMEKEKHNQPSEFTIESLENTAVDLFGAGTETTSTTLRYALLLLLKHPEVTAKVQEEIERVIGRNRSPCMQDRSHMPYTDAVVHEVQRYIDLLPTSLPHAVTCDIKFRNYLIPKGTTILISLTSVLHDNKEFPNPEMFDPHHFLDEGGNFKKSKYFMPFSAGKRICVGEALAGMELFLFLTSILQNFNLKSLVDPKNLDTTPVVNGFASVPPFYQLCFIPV
How it was run: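 Cell-free assay of recombinant human CYP2C9 produced in Sf9 cells, with enzyme activity read by fluorescence intensity 0.75 h after compound addition. Loss of signal versus an acetonitrile negative control indicates inhibition. Primary screen used 10 uM in duplicate; actives were retested in concentration series.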

[15] = molecular target: human CYP19A1, CYP19A1 (gene 1588) (UniProt P11511); experiment: NVS_ADME_hCYP19A1: NovaScreen (NVS) CYP450-related Enzyme Activity (ADME) Assay for human CYP19A1 (AID 2283098; active = hit-call score of the fitted dose curve at least 0.9, where 1 is the maximum)
Chain of human CYP19A1, CYP19A1 (gene 1588) (P11511 whole entry, looked up): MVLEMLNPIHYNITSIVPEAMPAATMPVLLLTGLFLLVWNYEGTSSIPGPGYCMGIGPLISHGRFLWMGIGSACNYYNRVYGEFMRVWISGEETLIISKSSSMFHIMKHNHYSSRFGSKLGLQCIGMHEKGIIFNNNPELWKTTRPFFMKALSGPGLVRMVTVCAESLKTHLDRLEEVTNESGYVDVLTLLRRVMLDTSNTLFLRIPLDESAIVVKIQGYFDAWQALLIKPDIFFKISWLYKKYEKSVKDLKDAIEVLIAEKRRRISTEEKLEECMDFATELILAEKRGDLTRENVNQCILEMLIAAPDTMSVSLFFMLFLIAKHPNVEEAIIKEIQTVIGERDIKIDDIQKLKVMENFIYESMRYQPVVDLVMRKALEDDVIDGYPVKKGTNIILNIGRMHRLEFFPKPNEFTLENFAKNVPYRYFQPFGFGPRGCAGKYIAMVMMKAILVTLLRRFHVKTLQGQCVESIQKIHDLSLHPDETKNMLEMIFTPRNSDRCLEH
How it was run: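 Cell-free enzyme assay with recombinant protein and a specific fluorogenic substrate, read by fluorescence intensity 0.5 h after dosing. Primary screen ran in duplicate at 10 uM; actives were retested in concentration series. Loss of signal versus acetonitrile baseline.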

[16] = molecular target: human CYP2A6, CYP2A6 (gene 1548) (UniProt P11509); experiment: NVS_ADME_hCYP2A6: NovaScreen (NVS) CYP450-related Enzyme Activity (ADME) Assay for human CYP2A6 (AID 2283099; active = hit-call score of the fitted dose curve at least 0.9, where 1 is the maximum)
How it was run: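 Insect-cell-expressed human CYP2A6 enzyme activity measured by fluorescence intensity 0.5 hour post-dosing. Compounds screened at 10 uM in duplicate, then hits tested singly in concentration series (max 20 uM); acetonitrile baseline.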

Measured: AC50

Chain of E-selectin (Homo sapiens) (P16581 whole entry, looked up): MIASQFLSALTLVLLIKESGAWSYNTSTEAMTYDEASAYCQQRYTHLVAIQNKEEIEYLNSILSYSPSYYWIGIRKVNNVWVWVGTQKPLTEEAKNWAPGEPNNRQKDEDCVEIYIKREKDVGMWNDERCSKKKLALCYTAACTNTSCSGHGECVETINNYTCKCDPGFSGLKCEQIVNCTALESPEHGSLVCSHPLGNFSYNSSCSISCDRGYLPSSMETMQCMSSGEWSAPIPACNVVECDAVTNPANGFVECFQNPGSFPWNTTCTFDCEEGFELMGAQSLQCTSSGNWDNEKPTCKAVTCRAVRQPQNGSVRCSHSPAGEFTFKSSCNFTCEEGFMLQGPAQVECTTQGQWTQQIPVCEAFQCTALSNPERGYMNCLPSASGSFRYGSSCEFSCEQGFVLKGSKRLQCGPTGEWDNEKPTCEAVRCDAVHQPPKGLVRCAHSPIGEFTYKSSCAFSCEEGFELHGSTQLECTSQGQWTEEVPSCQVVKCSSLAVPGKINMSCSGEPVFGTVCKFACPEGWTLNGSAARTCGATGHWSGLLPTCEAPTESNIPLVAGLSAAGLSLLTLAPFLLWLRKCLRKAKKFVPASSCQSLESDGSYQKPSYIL

COP(=S)(OC)SCn1nnc2ccccc2c1=O
active: CD40, CD40 (gene 958) 20 µM | CD69, CD69 (gene 969) 20 µM | [2] 10.4 µM | [6] 30.2 µM | [8] 0.363 µM | [9] 0.302 µM | [10] 2.79 µM | [11] 1.93 µM | [12] 6.73 µM | [13] 1.87 µM | [14] 5.2 µM
inactive: [1] | [3] | [4] | [5] | [7]

CCN(CC)C(=O)C(C)Oc1cccc2ccccc12 (centres undefined)
active: [2] 1.06 µM | [9] 5.79 µM | [11] 10.8 µM | [14] 4.54 µM
inactive: CD40, CD40 (gene 958) | CD69, CD69 (gene 969) | [1] | [3] | [4] | [5] | [6] | [7] | [15]

CC(C)NC(=O)N1CC(=O)N(c2cc(Cl)cc(Cl)c2)C1=O
active: [8] 5.48 µM | [10] 5.75 µM | [14] 4.01 µM
inactive: CD40, CD40 (gene 958) | CD69, CD69 (gene 969) | [1] | [2] | [3] | [4] | [5] | [6] | [7] | [15] | [11]

COCC(=O)N(c1c(C)cccc1C)C(C)C(=O)OC (centres undefined)
active: [7] 26.1 µM
inactive: CD40, CD40 (gene 958) | CD69, CD69 (gene 969) | [1] | [2] | [3] | [4] | [5] | [6] | [15]

N#Cc1c[nH]cc1-c1cccc2c1OC(F)(F)O2
inactive: [2] | [3] | [4]
active: CD40, CD40 (gene 958) 20 µM | CD69, CD69 (gene 969) 24.5 µM | [1] 20.4 µM | [5] 27.4 µM | [6] 20 µM | [7] 13.1 µM | [10] 0.353 µM

COCc1cnc(C2=NC(C)(C(C)C)C(=O)N2)c(C(=O)O)c1 (centres undefined)
inactive: CD40, CD40 (gene 958) | CD69, CD69 (gene 969) | [1] | [2] | [3] | [4] | [5] | [6] | [7]
active: [13] 3.83 µM

COP(=S)(OC)Oc1ccc([N+](=O)[O-])c(C)c1
inactive: [1] | [3] | [4] | [7] | [15] | [12]
active: CD40, CD40 (gene 958) 7.6 µM | CD69, CD69 (gene 969) 37 µM | [2] 29.6 µM | [5] 29.6 µM | [6] 24.9 µM | [16] 1.98 µM | [9] 1.3 µM | [10] 0.516 µM | [11] 2.31 µM | [13] 0.612 µM

CCOP(=S)(OCC)Oc1nc(Cl)n(C(C)C)n1
active: [9] 1 µM
inactive: CD40, CD40 (gene 958) | CD69, CD69 (gene 969) | [1] | [2] | [3] | [4] | [5] | [6] | [7]
